Experimental findings from the supplement of paper PMC8728848 are described below.

This is one part of a sample in which the strongest signals are shown more often than they occur.

Common to all, as to experiment: glycan array binding signal (z-score within array); higher = stronger binding
Common to all, as to conditions: glycan notation: IUPAC condensed, linker removed

In test [1] the target is Neu5Ac(a2-3)Gal(b1-4)GlcNAc(b1-3)Gal(b1-4)GlcNAc(b1-3)Gal(b1-4)GlcNAc. The essentials:
(§1)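 The binding signal is a Z-score computed within each array and averaged over linkers. Arrays of the same protein sequence at different concentrations or buffers were also averaged together. Data originate from 3228 arrays in the Consortium for Functional Glycomics database, kept only where the protein sequence was available.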

Test [2] deals with Neu5Ac(a2-3)Gal(b1-4)GlcNAc(b1-3)Gal(b1-4)GlcNAc(b1-3)GalNAc. The essentials:
as §1

Test [3] concerns the target Neu5Ac(a2-3)Gal(b1-4)GlcNAc6S. Summed up:
as §1

The target of test [4] is Neu5Ac(a2-3)Gal(b1-4)[Fuc(a1-3)]GlcNAc6S. The essentials: as §1
In test [5] the target is Neu5Ac(a2-3)Gal6S(b1-4)GlcNAc. The essentials:
as §1

The target in test [6] is Neu5Ac(a2-3)Gal6S(b1-4)[Fuc(a1-3)]GlcNAc. The essentials:
as §1

The target of the next test is Neu5Ac(a2-6)Gal(b1-4)Glc. Summed up: as §1
Test [7] has as its target Neu5Ac(a2-6)Gal(b1-4)GlcNAc(b1-3)[Neu5Ac(a2-6)Gal(b1-4)GlcNAc(b1-6)]GalNAc. The essentials: as §1
Another test addresses Neu5Ac(a2-8)Neu5Ac. Summed up: as §1
Test [8] deals with Neu5Ac(a2-8)Neu5Ac(a2-3)Gal(b1-3)GalNAc(b1-4)[Neu5Ac(a2-3)]Gal(b1-4)Glc. Summed up:
as §1

The target of test [9] is Neu5Gc(a2-3)Gal(b1-3)[Fuc(a1-4)]GlcNAc. The essentials:
as §1

Test [10] concerns the target Neu5Gc(a2-3)Gal(b1-4)GlcNAc(b1-3)Gal(b1-4)GlcNAc(b1-2)Man(a1-3)[Neu5Gc(a2-3)Gal(b1-4)GlcNAc(b1-3)Gal(b1-4)GlcNAc(b1-2)Man(a1-6)]Man(b1-4)GlcNAc(b1-4)GlcNAc. Summed up:
as §1

Another test has as its target Neu5Gc(a2-6)GalNAc. The essentials:
as §1

The target of test [11] is Neu5Gc(a2-8)Neu5Ac(a2-3)Gal(b1-4)GlcNAc. The essentials:
as §1

B1: diCBM40 CPF071 (Clostridium perfringens) (protein)
chain: MAHHHHHHVGTGSNDDDDKSPDPMLSSLGEYKDINLESSNASNITYDLEKYKNLDEGTIVVRFNSKDSKIQSLLGISNSKTKNGYFNFYVTNSRVGFELRNQKNEGNTQNGTENLVHMYKDVALNDGDNTVALKIEKNKGYKLFLNGKMIKEVKDTNTKFLNNIENLDSAFIGKTNRYGQSNEYNFKGNIGFMNIYNEPLGDDYLLSKTGETKALNGSELGSGSGLSSLGEYKDINLESSNASNITYDLEKYKNLDEGTIVVRFNSKDSKIQSLLGISNSKTKNGYFNFYVTNSRVGFELRNQKNEGNTQNGTENLVHMYKDVALNDGDNTVALKIEKNKGYKLFLNGKMIKEVKDTNTKFLNNIENLDSAFIGKTNRYGQSNEYNFKGNIGFMNIYNEPLGDDYLLSKTGETK
On to B1, for which the “glycan array binding signal (z-score)” value in [1] was 5.87; in [2], -0.157; in [3], 7.8; in [4], 5.95; in test [5], 7.24; in test [6] it was 4.71. For the same molecule, the “glycan array binding signal (z-score)” value with Neu5Ac(a2-6)Gal(b1-4)Glc is 0.183; in test [7], -0.197; with Neu5Ac(a2-8)Neu5Ac it was -0.046; in test [8], -0.2; in test [9], 0.647; in test [10], 6.28. The entries for the “glycan array binding signal (z-score)” value (with Neu5Gc(a2-6)GalNAc; in test [11]) were -0.044 and -0.252, respectively.
